# Rows were chosen to be rich in hits. Some 3.6% of all compounds tested hit in one or more screens of this group.
# KKLEB cytotox = CF airway cell cytotoxicity counter-screen | KKLEB CF airway cells viability, ATPlite luminescence, overnight; stronger effect = lower value; cells stimulated with P. aeruginosa culture filtrate | activity change (cytotoxicity), % at 5 µM | hit rate 0.36% among 360,000 | AID 602141;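 active = corrected activity change at or below -50% at 5 µM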
# Mdm2-MdmX inh = disrupts the human Mdm2-MdmX interaction. SaOS-2 split-luciferase Mdm2/MdmX complementation, luminescence. hit rate 3% among 330,000. AID 485346. inhibition, % at 8 µM;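 active = inhibition of at least 50% at 8 µM in the primary screen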
# Target sequence (O15151 whole entry, looked up): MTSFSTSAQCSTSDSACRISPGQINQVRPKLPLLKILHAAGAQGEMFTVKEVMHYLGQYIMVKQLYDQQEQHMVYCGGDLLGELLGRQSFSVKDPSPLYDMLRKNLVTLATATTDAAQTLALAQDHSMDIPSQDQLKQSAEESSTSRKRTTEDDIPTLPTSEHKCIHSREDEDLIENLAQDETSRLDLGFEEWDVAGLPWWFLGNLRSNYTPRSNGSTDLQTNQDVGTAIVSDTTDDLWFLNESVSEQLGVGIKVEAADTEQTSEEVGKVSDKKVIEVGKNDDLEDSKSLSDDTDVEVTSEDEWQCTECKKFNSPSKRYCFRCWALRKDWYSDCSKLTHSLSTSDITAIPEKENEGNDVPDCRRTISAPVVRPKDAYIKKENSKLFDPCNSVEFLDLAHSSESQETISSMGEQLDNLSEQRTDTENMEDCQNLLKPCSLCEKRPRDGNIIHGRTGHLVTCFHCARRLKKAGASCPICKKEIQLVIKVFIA
# Target sequence (Q00987 whole entry, looked up): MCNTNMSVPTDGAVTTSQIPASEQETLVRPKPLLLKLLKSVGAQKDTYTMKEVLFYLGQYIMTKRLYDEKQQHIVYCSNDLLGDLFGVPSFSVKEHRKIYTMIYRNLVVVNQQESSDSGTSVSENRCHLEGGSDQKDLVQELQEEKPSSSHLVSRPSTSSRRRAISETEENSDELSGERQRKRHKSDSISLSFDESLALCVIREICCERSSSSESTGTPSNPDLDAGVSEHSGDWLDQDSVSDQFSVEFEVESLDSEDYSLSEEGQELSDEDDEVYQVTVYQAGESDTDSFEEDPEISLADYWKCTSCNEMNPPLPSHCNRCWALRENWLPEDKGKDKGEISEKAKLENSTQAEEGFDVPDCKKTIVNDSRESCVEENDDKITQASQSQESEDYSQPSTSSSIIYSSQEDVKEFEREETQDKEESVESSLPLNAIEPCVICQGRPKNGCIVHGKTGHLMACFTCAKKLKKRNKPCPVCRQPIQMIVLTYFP
# CF NFkB block = inhibitors of cystic fibrosis induced NF-kB; KKLEB NF-kB-GFP reporter, PAF-induced, GFP fluorescence overnight; inhibition, % at 5 µM; hit rate 0.86% among 360,000; AID 588850;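 active = at least 50% inhibition at 5 µM, scaled per plate between neutral and stimulator controls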;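 note: PAF is a Pseudomonas aeruginosa culture filtrate used as stimulus; plate controls were PAF-stimulated DMSO wells for no effect and unstimulated DMSO wells for full effect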
# LGR2 antag = Drosophila LGR2 receptor signaling inhibition; HEK293 LGR2, CRE-luciferase, bursicon-stimulated, 4 h; hit rate 0.35% among 380,000; inhibition, % at 9.99 µM;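 active = drop in luminescence signal, shown as inhibition above about 50% in the replicate tests, limit read from the data, passing the limit was not always enough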;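 note: agonist challenge used bursicon conditioned medium at about half maximal strength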
# Peg3 prom inh-1 = Peg3 promoter activity inhibition | HeLa PEG-Prom luciferase reporter, luminescence, overnight | inhibition, % at 20 µM | hit rate 1.7% among 360,000;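 active = inhibition of at least 50% at 20 µM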
# HSP90 refold inh = inhibitors of HSP90 luciferase refolding in rabbit reticulocyte lysate; inhibition, % at 5.6 µM; hit rate 0.91% among 290,000; AID 1789; luciferase refolding luminescence, 3 h;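 active = inhibition above the screen-wide mean plus 3 SD, computed separately per campaign, cut at about 16% in these data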;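 note: 0% = DMSO wells and 100% = 60 µM geldanamycin wells; inhibitors lower the luminescence because luciferase stays unfolded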
# HSP90 confirm = confirmation of HSP90 inhibitors; shares compounds with HSP90 refold inh; rabbit reticulocyte lysate, luciferase refolding luminescence, 3 h; inhibition, % at 5.9 µM; hit rate 64% among 2,300; in the data active = inhibition above about 18%;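 note: 0% = vehicle wells and 100% = reference inhibitor wells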
# FLuc counter-1 = counter-screen for HSP90 inhibitors: inhibitors of firefly luciferase; inhibition, % at 5.9 µM; shares compounds with HSP90 refold inh; purified native firefly luciferase, luminescence; hit rate 48% among 2,300; AID 1847;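 active = inhibition above the mean inhibition of all tested sample wells plus 3 SD, cut at about 10% in these data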;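 note: 0% = DMSO with luciferase and 100% = wells lacking luciferase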
# Mdm2-MdmX conf = human Mdm2/MdmX binding inhibition, confirmed; shares compounds with Mdm2-MdmX inh; luminescent assay; hit rate 55% among 10,000; inhibition, % at 8 µM; in the data active = inhibition above about 40%
# FLuc counter-2 = full-length luciferase inhibition in Mdm2/MdmX counter-screen | shares compounds with Mdm2-MdmX inh | SaOS-2 full-length luciferase counterscreen, luminescence | inhibition, % at 8 µM | hit rate 77% among 6,200 | AID 504607;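 active = mean inhibition at 8 µM reaching about 37%, which flags the compound as non-specific, limit read from the data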;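 note: p53-null SaOS-2 cells with luciferase driven by a doxycycline-inducible promoter; compound on cells about two nights before reading with doxycycline added after day one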
# Peg3 prom inh-2 = Peg3 promoter inhibition confirmation | shares compounds with Peg3 prom inh-1 | HeLa PEG-Prom luciferase reporter, luminescence, overnight | inhibition, % at 20 µM | hit rate 84% among 1,300;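 active = at 20 µM dose, 40% or more inhibition averaged across four replicates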
# Active calls of the source: *; nt = no result shown.
SMILES,KKLEB cytotox,Mdm2-MdmX inh,CF NFkB block,LGR2 antag,Peg3 prom inh-1,HSP90 refold inh,HSP90 confirm,FLuc counter-1,Mdm2-MdmX conf,FLuc counter-2,Peg3 prom inh-2
COCC(=O)N[C@H]1C=C[C@H](CC(=O)NCc2ccc(Cl)cc2)O[C@H]1CO,nt,nt,nt,15,nt,nt,nt,nt,nt,nt,nt
COc1ccc(C(=O)N2C[C@@H]3[C@H](c4ccccc42)[C@H](CO)N3Cc2ccc(Cl)cc2)cc1,nt,nt,nt,6,nt,nt,nt,nt,nt,nt,nt
COC(=O)[C@H]1[C@H](CO)[C@H]2Cn3c(ccc(-c4cccc(F)c4)c3=O)[C@H]2N1C(C)=O,nt,nt,nt,3,nt,nt,nt,nt,nt,nt,nt
C[C@H](CO)N1C[C@H](C)[C@H](CN(C)Cc2ccc(C(=O)O)cc2)Oc2ccc(NS(C)(=O)=O)cc2CC1=O,nt,nt,nt,1,nt,nt,nt,nt,nt,nt,nt
Cc1nn(C(C)(C)C)c(C)c1/C=N/OC(=O)Nc1ccc(Cl)cc1,-56*,95*,1,99*,96*,86*,86*,87*,93*,57*,95*
CC(C)(C)c1ccc(Cn2c(=O)cnc3ccccc32)cc1,-11,72*,25,60*,86*,22*,53*,34*,77*,26,77*
CC(=O)NCc1nc2ccccc2n1Cc1ccccc1C,-14,-7,13,nt,6,-2,nt,nt,nt,nt,nt
O=C(CN1C(=O)c2ccccc2S1(=O)=O)c1ccc2c(c1)OCCCO2,0,95*,-14,93*,99*,80*,82*,-19,81*,56*,95*
C[C@@H]1CN([C@@H](C)CO)S(=O)(=O)c2ccc(-c3cccnc3)cc2O[C@H]1CN(C)CC1CC1,nt,nt,nt,-7,nt,nt,nt,nt,nt,nt,nt
COc1cc(NC(=O)c2ccccn2)cc(OC)c1OC,2,14,-33,19,1,5,nt,nt,nt,nt,nt
Cc1cccc(/C=N/Nc2ccc3ccccc3n2)c1,-48,46,-21,79*,67*,66*,85*,84*,nt,nt,70*
O=C(N/N=C/c1ccco1)C1CC1c1ccccc1 (stereo not drawn),-6,-20,-4,-1,-19,4,nt,nt,nt,nt,nt
C(=N\Nc1nc2ccccc2[nH]1)/c1ccccn1,-43,nt,-30,90*,86*,79*,88*,85*,nt,nt,76*
O=C(C[C@H]1CC[C@@H]2[C@H](COC[C@H](O)CN2C(=O)c2ccccc2F)O1)N1CCCCC1,nt,nt,nt,15,nt,nt,nt,nt,nt,nt,nt
CN1C(=O)Nc2cccc3cccc1c23,-4,52*,-26,-13,11,21*,0,-4,25,nt,nt
CC(=O)Nc1sc(N/N=C\c2ccccc2)nc1-c1cccs1,-1,-3,-4,-1,-199,1,nt,nt,nt,nt,nt
COc1ccc2c(c1)sc1nc(-c3ccccc3)cn12,-96*,84*,22,nt,85*,63*,90*,86*,70*,114*,74*
CCOc1ccc2c(c1)C(C)=CC(C)(C)N2S(=O)(=O)c1ccc(C)cc1,-22,63*,61*,-4,20,30*,12,4,61*,121*,nt
O=C(Nc1ccccn1)c1cc2ccccc2o1,-29,25,-3,nt,51*,69*,80*,78*,nt,nt,45*
COCCNC(=O)C[C@H]1C[C@@H]2c3cc(NC(=O)NC4CCCCC4)ccc3O[C@@H]2[C@@H](CO)O1,nt,nt,nt,9,nt,nt,nt,nt,nt,nt,nt
CC(=O)NC(c1ccccc1)c1cc(Cl)c2cccnc2c1O (stereo not drawn),13,77*,-4,8,51*,18*,15,-2,64*,15,65*

# Compound activity: PubChem, several laboratories
